# Only some compounds are listed: those with a hit (about 5.8% of all), similar ones and a draw of the others.
# KB-3-1 cytotox: qHTS assay for MDR1-selective chemotherapeutics: Primary screen using the parental adenocarcinoma cell KB-3-1; KB-3-1 viability, CellTiter-Glo ATP luminescence, 72 h; Potency, µM (series often up to 46.1 µM), actives largely listed as cytotoxic; actives 1.4% (n = 400,000); AID 1347075, 2019; note: % is set by controls: 0 for no effect and ±100 for the full control effect; nearly all actives have a fitted effect of over 60% in size
#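 Multi-concentration cytotoxicity screen in KB-3-1 cells grown in DMEM lacking phenol red with 10% FBS. After 72 h at 37 °C with compound, ATP-dependent luminescence was recorded.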
# PINK1 expr mod: A Quantitative High throughput Screen to Identify Chemical Modulators of PINK1 Expression; PINK1 immunofluorescence, high-content cytometry, 24 h; Potency, µM (highest dose often 76.6 µM), inactives show at the top dose activation (PINK1 increase), usual class: activators; actives 0.2% (n = 410,000); AID 624263, 2012; active = well fitted activation curve with a large enough effect; inconclusive = small, poorly fitted or top-dose-only effect; cell line not stated here; note: % of control where 0% means no effect; nearly all actives have a fitted effect of over 65% in size
#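 Stable cell line, 250 cells/well, 12 h attachment; compounds pinned at 5 concentrations, 24 h; CCCP control. Fixed with nuclear dye, primary antibodies 12 h at 10 degrees C, secondary plus cell stain; laser-scanning cytometer read.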
# SW480 rerep: A quantitative high throughput screen for small molecules that induce DNA re-replication in SW480 colon adenocarcinoma cells. SW480 DNA re-replication, Hoechst DNA content imaging, 48 h. Potency, µM (doses to about 46.1 µM), inactives show top-dose re-replication activation, most hits filed as activators. actives 1.8% (n = 340,000); note: % of control where 0% means no effect; nearly all actives have a fitted effect of over 55% in size
#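 Per well, 250 cells were exposed to pinned compound for 48 hr. Nuclear DNA was visualised with Hoechst (40 min, 37 C) and total object intensity recorded by fluorescence scanning.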
# KB-V1 cytotox: qHTS assay for MDR1-selective chemotherapeutics: Primary screen using the drug-selected MDR subline cells KB-V1 | KB-V1 MDR cells viability, CellTiter-Glo, 72 h | Potency, µM (top dose mostly 46.1 µM), most hits filed as cytotoxic | actives 3.4% (n = 400,000) | AID 1347076, 2019; note: % is set by controls: 0 for no effect and ±100 for the full control effect; nearly all actives have a fitted effect of over 60% in size
#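 Potencies derive from concentration-effect curves fitted to normalized luminescence (CellTiter-Glo) of KB-V1 cells treated for 72 h at 37 degrees C in phenol-red-free DMEM containing 10% FBS.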
# MCF10A rereplic: A quantitative high throughput screen for small molecules that induce DNA re-replication in MCF 10a normal breast cells | actives 2.9% (n = 350,000) | AID 624296, 2012 | Potency, µM (highest dose often 46.1 µM), inactives show at the top dose activity, positive = re-replication, actives largely listed as activators | MCF 10A DNA re-replication, Hoechst nuclear intensity, 48 h; note: % of control where 0% means no effect; nearly all actives have a fitted effect of over 50% in size
# 12-LOX inh: Primary qHTS assay for inhibitors of human arachidonate 12S-lipoxygenase (ALOX12): Round 2; Potency, µM (doses to about 108 µM), for the others: top-dose activity change, negative = inhibition, hits mostly inhibitors; purified 12hLO, xylenol orange hydroperoxide absorbance; actives 1.1% (n = 580,000); Polyunsaturated fatty acid lipoxygenase ALOX12 (Homo sapiens), P18054; note: % is set by controls: 0 for no effect and ±100 for the full control effect
# Target sequence (P18054 whole entry, looked up): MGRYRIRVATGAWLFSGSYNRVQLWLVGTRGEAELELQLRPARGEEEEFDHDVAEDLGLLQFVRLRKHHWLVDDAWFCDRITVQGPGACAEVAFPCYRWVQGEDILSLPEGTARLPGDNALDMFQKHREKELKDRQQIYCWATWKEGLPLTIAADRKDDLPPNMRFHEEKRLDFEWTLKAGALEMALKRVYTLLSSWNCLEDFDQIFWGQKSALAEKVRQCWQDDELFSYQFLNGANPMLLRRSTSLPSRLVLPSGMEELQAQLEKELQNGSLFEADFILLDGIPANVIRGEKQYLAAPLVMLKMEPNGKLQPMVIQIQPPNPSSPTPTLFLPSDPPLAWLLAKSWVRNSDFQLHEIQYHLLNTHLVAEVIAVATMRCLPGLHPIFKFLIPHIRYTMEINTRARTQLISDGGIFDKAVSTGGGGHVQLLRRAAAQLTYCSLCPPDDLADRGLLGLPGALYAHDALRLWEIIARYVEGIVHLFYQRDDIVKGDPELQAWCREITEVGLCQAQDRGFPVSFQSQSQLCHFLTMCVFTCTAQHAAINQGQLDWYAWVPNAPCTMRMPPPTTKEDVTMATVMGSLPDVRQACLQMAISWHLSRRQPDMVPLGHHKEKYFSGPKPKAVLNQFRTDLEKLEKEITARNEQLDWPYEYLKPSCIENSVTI
#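 Hydroperoxide product was detected by ferrous iron/xylenol orange as the 573 to 405 nm absorbance ratio. Arachidonic acid at 40 uM (final) was turned over for 30 min at room temperature by 150 nM human 12hLO, pH 7.0 Hepes buffer, after 15 min compound preincubation.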
# The depositor's hits bear a star; i = inactive; ? = inconclusive; nt = no result shown; [ ] = remark or other dose. Unless noted, calls come from the whole dose curve; as a rule, active = well fitted curve in the direction sought with a large enough effect; inconclusive = small, poorly fitted or top-dose-only effect, or another doubt; inactive = no such curve, though single readings can be large; an effect the other way counts as inactive or inconclusive. Potency is the fitted concentration of half-maximal effect.
SMILES,KB-3-1 cytotox,PINK1 expr mod,SW480 rerep,KB-V1 cytotox,MCF10A rereplic,12-LOX inh
S=C(NCc1ccccc1)NCc1cccc(CNC(=S)NCc2ccccc2)c1,?,-1%,-4%,i,?,32µM*
COc1ccc(Cl)cc1C(=O)N1CCN(Cc2cc(=O)n3ccsc3n2)CC1,nt,nt,nt,nt,nt,9%
COc1ccc(-c2cn(-c3ccc(Br)cc3)c3[n+]2CCS3)cc1,8.2µM*,1%,-3%,i,4%,-13%
COc1ccc(O)c(C(=O)CC(=O)c2ccncc2)c1,i,-2%,-19%,9.2µM*,-8%,3%
N#CCCN1CCN(c2cc(C(=O)O)c3cc(NC(=O)c4ccccc4)ccc3n2)CC1,nt,nt,nt,nt,nt,6.3µM*
COc1ccc(C(=O)Nc2ccccc2N2CCOCC2)cc1Br,i,3%,-2%[9.22 µM],i,-13%,-27%
CN(C)S(=O)(=O)c1ccc(C(=O)NCCSc2c(-c3ccc(Cl)cc3)[nH]c3ccccc23)cc1,i,0%,nt,i,nt,-3%
NC(=O)N/N=C/c1cccc([N+](=O)[O-])c1,nt,nt,nt,nt,nt,6%
Cc1ccc(N(C(=O)c2ccc(C(C)(C)C)cc2)C2C=CS(=O)(=O)C2)cc1Cl (configuration not stated),nt,nt,nt,nt,nt,-19%
c1ccc(CNCC2CCNCC2)cc1,nt,nt,nt,nt,nt,1%
CC(C)Cc1ccc(CN2CCCC(NC(=O)c3cnc4ccccn4c3=O)C2)cc1 (configuration not stated),16µM*,2%,?,?,?,-3%
O=C(CCN1CCc2ccccc2C1)c1ccc2c(c1)OCCO2,?,-1%,16µM*,?,?,nt
C=CCNC(=O)NC(=O)CSc1nc(-c2ccco2)nc2ccccc12,nt,nt,nt,nt,nt,-20%
CCOc1cccc(CN2C[C@@H]3C(=O)N(CCN4CCc5ccccc5C4)C(=O)[C@@H]3C2)c1,nt,nt,nt,nt,nt,-4%
Nc1nc(SCC(=O)NCc2ccco2)[nH]c(=O)c1-c1ccccc1,i,-2%[38.3 µM],?,i,27%,13%
C/C(=N/N=C(\C)c1ccccc1O)c1ccccc1O,i,32µM*,1%,i,7%,-6%
CCOC(=O)C1=C(C)NC(C)=C(C(=O)OCC)C1/C=C/c1ccccc1OC,i,?,23µM*,21µM*,?,-8%
O=C(Nc1cccc(-c2nnc3n2CCCC3)c1)c1cnccn1,nt,nt,nt,nt,nt,25%
CCCC(=NCCc1c(C)[nH]c2ccccc12)C1=C(O)CC(c2ccccc2)CC1=O (configuration not stated),7.3µM*,17%,6.5µM*,5.2µM*,1.5µM*,?
O=C(NC1CC1)[C@@H]1CN(Cc2ccc(Cl)cc2F)C[C@H]1CO,nt,nt,nt,nt,nt,45µM*
CC1CCCC(NC(=O)NC(=O)CCl)C1C (configuration not stated),i,-1%,?,i,?,-6%
Cc1ccccc1CS(=O)(=O)CCC(=O)NCCCN1CCN(c2ccccc2F)CC1,i,3%,-1%,i,?,230%
O=C(Nc1cccc(NC(=O)c2cccs2)c1)c1ccc([N+](=O)[O-])o1,16µM*,0%,?,?,19%,-6%
COc1ccccc1NC(=O)CSc1nc(O)cc(=O)n1-c1ccccc1OC,i,13%[38.3 µM],11%,i,15µM*,?
CCN1/C(=C\C=C(C(C)=O)C(C)=O)Sc2ccccc21,i,?,-4%,i,28%,-49%
SMILES,KB-3-1 cytotox,PINK1 expr mod,SW480 rerep,KB-V1 cytotox,MCF10A rereplic,12-LOX inh
CCn1c(SCc2nc3ccccc3[nH]2)nnc1-c1ccncc1,i,1%[38.3 µM],16%,i,9%,25%
COCCNC(=O)c1cnn2c(C(F)F)cc(-c3ccccc3)nc12,i,-2%,15µM*,i,?,-6%
COc1ccc(-c2c(-c3cccc(C)c3)oc3ccc(-c4ccc5c(c4)OCO5)cc23)cn1,i,-1%,1%,i,-29%,2%
CC(=O)Nc1sc2c(c1C#N)CC(C)(C)NC2(C)C,i,-1%,-2%,i,-185%[0.0737 µM],1%
S=C(N/N=C1/CC2CC=CC12)NC1CCCCC1 (configuration not stated),nt,nt,nt,nt,nt,35µM*
COc1ccc2cnn(CC(=O)NC3CCCc4c3[nH]c3ccccc43)c(=O)c2c1OC (configuration not stated),nt,nt,nt,nt,nt,40µM*
CCOc1ncccc1C(=O)N1CCN(C(=O)c2ccccc2)CC1,?,-1%,6%,i,4%,-1%
COc1cc(C(=O)NNC(=S)NC(=O)c2ccc(F)cc2)cc(OC)c1OC,i,7%,?,?,23µM*,?
CCN(Cc1nc2cc(OC)c(OC)cc2c(=O)[nH]1)C(=O)c1cccc(F)c1,nt,nt,nt,nt,nt,13%
CN1C(=O)[C@@H]2C[C@@H](CN2C2CCC2)Oc2ccccc21,nt,nt,nt,nt,nt,263%[176 µM]
COc1ccc([C@H]2[C@H](C(=O)OC(C)(C)C)N3N=Cc4ccccc4C3C23C(=O)c2ccccc2C3=O)cc1OC (some centres not stated),i,8%,-3%,8.2µM*,3%,nt
COc1ccc(NC(=S)Nc2ncccc2C)c(OC)c1,i,nt,?,i,-8%,?
Cc1cc(C)cc(NC(=O)Nc2ccc(-n3ccc(C(F)(F)F)n3)cc2)c1,i,?,?,i,21µM*,2%
COCCN(CC(N)=O)S(=O)(=O)c1ccc(F)c(F)c1,nt,nt,nt,nt,nt,27%
Brc1cccc[n+]1CCC[n+]1ccccc1Br,?,-1%,nt,i,nt,nt
CCN1c2cc(C(=O)Nc3ccc(C)cc3Cl)ccc2C(=O)N2CCCCCC21 (configuration not stated),nt,nt,nt,nt,nt,-15%
Cc1nnc(SCc2cc(=O)[nH]c(/N=C(\N)Nc3ccccc3)n2)s1,?,9%,?,?,18µM*,4%
O=C(N/N=C/c1c(Cl)nc2ccccn2c1=O)c1cccnc1,i,16%,?,i,?,3.2µM*
O=C(NCc1ccco1)c1cc2sccc2n1Cc1ccccc1,i,-3%[38.3 µM],15%,16µM*,-4%,0%
O=C(COC(=O)c1ccc(O)cc1O)NC1CCCCCC1,i,1%,-4%,i,4%,290%
Cc1ccc(Nc2cc(C)nc3c(C)c(C)cc([N+](=O)[O-])c23)cc1,nt,nt,nt,nt,nt,15%
COc1ccc(SCC(=O)c2ccc(O)cc2O)cc1,nt,nt,nt,nt,nt,40µM*
N#CCOc1ccccc1/C=C/C(=O)c1ccc(F)c(Cl)c1,nt,nt,nt,nt,nt,-25%
Cc1ccc(NC2C(=O)NC(=O)NC2=O)cc1,i,-3%,11%,i,23%,2%
